# Laboratory results: the supplement of paper PMC3334620
# Whole data set: some 33,000 sequences, median “E-score (-0.5 to 0.5)” near -0.012, cut for the highest 2% near 0.29. The entries come from a sample that favours the highest values as a whole.
# Biological target: T1, Ybr033w (UniProt P38073)
# T1 sequence: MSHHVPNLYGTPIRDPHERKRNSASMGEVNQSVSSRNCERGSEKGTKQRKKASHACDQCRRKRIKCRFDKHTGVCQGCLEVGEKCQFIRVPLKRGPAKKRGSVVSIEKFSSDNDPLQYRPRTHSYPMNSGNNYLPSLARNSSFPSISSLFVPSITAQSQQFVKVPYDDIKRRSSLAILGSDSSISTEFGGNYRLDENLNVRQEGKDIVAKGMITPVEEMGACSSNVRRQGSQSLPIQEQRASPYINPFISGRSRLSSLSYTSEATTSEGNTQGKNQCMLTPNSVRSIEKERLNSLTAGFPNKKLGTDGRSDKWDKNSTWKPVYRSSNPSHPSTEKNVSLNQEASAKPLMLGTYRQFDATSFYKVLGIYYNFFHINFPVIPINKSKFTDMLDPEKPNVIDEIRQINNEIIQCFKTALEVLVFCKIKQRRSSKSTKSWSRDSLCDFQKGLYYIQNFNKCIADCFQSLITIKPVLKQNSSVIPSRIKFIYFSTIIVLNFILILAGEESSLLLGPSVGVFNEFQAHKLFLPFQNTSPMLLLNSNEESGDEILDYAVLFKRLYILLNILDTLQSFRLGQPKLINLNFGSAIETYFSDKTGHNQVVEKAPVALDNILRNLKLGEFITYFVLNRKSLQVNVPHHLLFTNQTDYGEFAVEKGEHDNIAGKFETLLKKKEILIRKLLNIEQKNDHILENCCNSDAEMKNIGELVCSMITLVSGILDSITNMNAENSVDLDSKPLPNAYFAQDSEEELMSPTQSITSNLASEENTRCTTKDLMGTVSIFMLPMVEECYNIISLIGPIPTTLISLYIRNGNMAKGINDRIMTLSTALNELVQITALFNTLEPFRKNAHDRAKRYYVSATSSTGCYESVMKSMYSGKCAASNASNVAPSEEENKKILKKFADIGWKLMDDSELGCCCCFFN
# Assay: PBM E-score (8-mer binding enrichment) (E-score (-0.5 to 0.5)); higher = stronger / more preferred TF binding
# Details: protein concentration: 200 nM; construct: GST-full length
# Experimental: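 Universal 'all 10-mer' protein binding microarrays (Agilent AMADID 015681) probed with GST-tagged S. cerevisiae TFs (full-length or DBD) made by in vitro transcription/translation (PURExpress), about 100-200 nM. Bound TF was detected with fluorescent anti-GST. Each ungapped 8-mer (which stands for itself and its reverse complement) is scored by the PBM enrichment score (E-score), a modified Wilcoxon-Mann-Whitney statistic from -0.5 to +0.5, computed with the Universal PBM Analysis Suite. Scale: above 0.35 generally sequence-specific binding.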
row,Sequence,PBM E-score
1,ACCATCGG,-0.118
2,CTACAAAG,0.0965
3,ATGACAAG,-0.0461
4,GACTGCAC,-0.221
5,TGAACAAA,0.284
6,AATGCGAG,0.291
7,ACAATTTA,0.225
8,AGTAGTTC,0.307
9,ATTAGTTA,0.344
10,GCGGAAAA,0.396
11,AGCATACG,-0.0246
12,ACTTAGCA,0.00122
13,GCGGATGA,0.0612
14,GACTTATA,0.293
15,AGGGATAT,0.0785
16,AAAGTGAA,0.164
17,TCACTAGA,0.12
18,AACAATAA,0.258
19,AAAAGACC,-0.141
20,CGAGGCAC,-0.109
21,ATAATACA,0.305
22,GAAATCTC,-0.0338
23,GCGCACAA,-0.0152
24,AGATAATC,0.306
25,CTCCAGTA,0.109
26,ACGGGTAT,0.0865

row,Sequence,PBM E-score
1,GTCTGACA,0.00461
2,CAAGGAAA,0.162
3,CTTTAATA,0.227
4,ATCATTAA,0.313
5,AAATACTT,0.34
6,ACGGTATG,-0.0502
7,AATTACTA,0.234
8,CAAACTTA,0.191
9,AAAAGCCA,0.3
10,AATATTAA,0.349
11,CACTAATG,0.0973
12,CTTACTAA,0.143
13,GCGAACAA,0.183
14,AATCTGGG,0.00147
15,TCGATTAA,0.288
16,CAGTTGAA,0.00266
17,GCGATTTA,0.0771
18,TATTGCAA,0.246
19,AACTTATG,0.223
20,ATTATCGA,0.0687
21,ACTTATAA,0.305
22,GAAGATGC,-0.106
23,CATGGAAG,0.204
24,AAGGGGAT,-0.0478
25,AGCCTCTA,-0.114
26,GGATTATA,0.244

row,Sequence,PBM E-score
1,AAAGCTTG,0.147
2,GAAGGCTA,0.0975
3,AAATTTAT,0.228
4,GTGGAAGA,0.137
5,CACAGTCG,-0.125
6,TAAAATTA,0.288
7,AAACGCAG,-0.0761
8,CTAACGAA,0.0607
9,CTTCAGCC,-0.13
10,AGGAATAG,0.134
11,CACCTTAC,-0.00385
12,ACCTCGGA,0.0486
13,CATAATAA,0.131
14,CCAAGCTC,-0.0526
15,AGGAAATA,0.298
16,ATATATTC,0.326
17,ATAGTGCG,0.0631
18,ATAAATTC,0.308
19,GATCAAGA,0.0926
20,GGAAAACA,0.17
21,CCAATTAA,0.215
22,ACGCGACC,-0.208
23,AATGTAAT,0.272
24,TATTCCGA,0.398
25,AAATGATA,0.345
26,GAGCGTTA,0.113

row,Sequence,PBM E-score
1,ACTATTTG,0.248
2,GCTATTAA,0.201
3,CTGCTAAG,-0.132
4,ATACAAAT,0.252
5,AAGCAACA,0.117
6,GGAGAGAC,-0.0678
7,GCACACCA,-0.145
8,AAAAACCC,0.164
9,CATTACGA,0.0351
10,ATGAACAC,0.0659
11,AGCAAAAT,0.2
12,CGTCAAAA,0.108
13,ATTTTATG,0.186
14,AATACTCC,0.0328
15,ACCATCTA,0.0217
16,CGGAATAA,0.468
17,ACAATGCC,-0.0228
18,CAGGCATC,0.00941
19,CAGTAATA,0.317
20,ACGCATTG,-0.0453
21,AAAATGGT,0.319
22,AGCATAAA,0.141
23,ATCTTTTA,0.236
24,CGAACAAA,0.191
25,ATGGAAAG,0.122
26,ACCAATCC,-0.0137

row,Sequence,PBM E-score
1,ATACTTTG,0.297
2,GAGCCCTA,-0.201
3,CGAACATA,0.2
4,CAGGGTGG,-0.234
5,AGGACGGC,-0.235
6,TAATTAAA,0.276
7,GATCTCCA,-0.0356
8,GTGTGTTA,0.292
9,CTCAGAGC,-0.191
10,TATTTCGA,0.357
11,AGTTTTTA,0.181
12,GTCGCGAC,0.234
13,ACATGTTA,0.289
14,GATCTAGA,0.0239
15,TCGGGAAA,0.253
16,AGTTATTA,0.173
17,TCATAAGA,0.114
18,GCGTGAAA,0.0243
19,AGTAGATA,0.311
20,GTGGTCGA,-0.198
21,GTGATTAA,0.291
22,ATTCTTCA,0.129
23,ATAGCCAT,0.0973
24,CATAGGAA,0.0524
25,GTACAAAC,0.0352
26,ATCTTCTC,0.0573

row,Sequence,PBM E-score
1,CAGGGTAC,-0.158
2,AGAGGTGG,-0.156
3,CATATACC,-0.165
4,TAATAACA,0.226
5,AAGCCCTA,-0.124
6,ATCCGGAA,0.403
7,GCGAGACA,-0.0827
8,ATACCTAT,0.102
9,ATTATATC,0.256
10,AGTATACA,0.185
11,CCATTTGC,0.0186
12,CGGGATTA,0.312
13,TCCAGACA,-0.127
14,CGAGAGAC,-0.188
15,ATATTATG,0.315
16,CTGATTTA,0.156
17,AATAGGGG,-0.0543
18,CTTCCGAA,0.208
19,CTTGATCC,0.0221
20,CGATTAAA,0.174
21,AGTACAAA,0.114
22,AACATAAA,0.11
23,AGTATTCA,0.142
24,GAAAGCGA,0.101
25,TACTTATA,0.12
26,AAATATTC,0.37

row,Sequence,PBM E-score
1,CAGTAATG,0.282
2,AGGGTGGG,-0.0779
3,AATTCCCA,0.171
4,CTGCACAG,-0.0409
5,AAATCGAC,0.142
6,AATTGTAC,0.337
7,ACTACTAT,0.328
8,AAGATATA,0.323
9,CCGCGAGC,-0.194
10,GAAAATCC,0.308
11,CGGGAACA,0.331
12,GAAAAACC,0.386
13,GGGACCCC,-0.33
14,AGGGGTAC,-0.205
15,ATGGCAAG,-0.0226
16,AACCCTAG,-0.0236
17,AGGTAGAC,-0.212
18,GACGGTTA,-0.192
19,CCCGGGAC,-0.322
20,GTCGTTTA,0.0819
21,ACATAAAT,0.149
22,GGGGAGGA,-0.205
23,AATTCCGC,0.172
24,CTTAGCTC,-0.12
25,ATGTTCCG,0.458
26,CATCCTGC,-0.163

row,Sequence,PBM E-score
1,AAAGTTGC,0.0307
2,ACTTTATG,0.132
3,CAAGTGGC,0.0512
4,AGGTGGAC,-0.104
5,GAAATTCA,0.228
6,ATAGATTA,0.329
7,AAAAAGTT,0.314
8,GTAATAGA,0.17
9,AAGAAAAA,0.258
10,AATAGGAT,0.295
11,AGGAAAAG,0.038
12,AGCGATTG,-0.0938
13,CGAATTCA,-0.00151
14,ACGACGTA,0.0878
15,GGTAAATA,0.225
16,CGGTGAGC,-0.26
17,AATAAACT,0.221
18,CATTGTTA,-0.015
19,CTATGATA,0.113
20,TCTAAGCA,-0.00029
21,ATTACAAG,0.18
22,CGTGGAAA,0.182
23,GATATATC,0.226
24,CAAATTTA,0.237
25,ATTTCTTC,0.313
26,GTAATTAC,0.218

row,Sequence,PBM E-score
1,CAAAAAAC,0.146
2,CAGTGAAA,0.126
3,AAAATCTG,0.235
4,CATTCGCG,0.0443
5,TCTCAAAA,0.143
6,ACAGCCCG,-0.175
7,AAAATGGG,-0.032
8,ATATATTG,0.14
9,CGGACAAG,-0.0192
10,ATCTTCCG,0.438
11,CTAAATTC,0.204
12,CCAAGAAA,0.167
13,AGTAGCAA,0.152
14,TAAGGTCA,0.028
15,CCGCCAGA,-0.0108
16,CTAATTAC,0.131
17,AGGCAAAA,0.222
18,GGAATTCA,0.288
19,ACAATTAA,0.302
